Results as given in PubChem BioAssay (NCI).
Compounds without any hit were thinned out: in the full panel of roughly 83,000, 20% have a hit.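 Single-dose data. Exposure time 48 hours. Values below 10 considered active.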 The source made the active and inactive calls.

Experiments:
Assay in all cases: NCI-60 one-dose screen, 48 h (100 = growth as untreated, 0 = no growth, -100 = all killed)
Conditions in all cases: 10 µM unless noted
SR leukemia = test system: SR leukemia
RPMI-8226 leukemia = test system: RPMI-8226 leukemia
OVCAR-8 ovarian = test system: OVCAR-8 ovarian
OVCAR-5 ovarian = test system: OVCAR-5 ovarian
OVCAR-4 ovarian = test system: OVCAR-4 ovarian
IGROV1 ovarian = test system: IGROV1 ovarian
OVCAR-3 ovarian = test system: OVCAR-3 ovarian
HS 578T breast = test system: HS 578T breast
NCI/ADR-RES ovarian = test system: NCI/ADR-RES ovarian
SK-OV-3 ovarian = test system: SK-OV-3 ovarian

Measured: growth

Cc1ccc(/C=C/CC(=O)Nc2ccc(C(=O)Nc3ccc(F)cc3N)cc2)cn1
inactive: SR leukemia 46.1% | RPMI-8226 leukemia 19.8% | OVCAR-8 ovarian 48.4% | OVCAR-5 ovarian 55.7% | OVCAR-4 ovarian 62.1% | IGROV1 ovarian 65.5% | OVCAR-3 ovarian 79.5% | HS 578T breast 56.7% | NCI/ADR-RES ovarian 90%

O=C(O)CNS(=O)(=O)c1ccc(Oc2ccc(S(=O)(=O)NCC(=O)O)cc2)cc1
inactive: SR leukemia 96.7% | RPMI-8226 leukemia 100% | OVCAR-8 ovarian 97.9% | OVCAR-5 ovarian 101% | OVCAR-4 ovarian 111% | IGROV1 ovarian 104% | OVCAR-3 ovarian 104% | HS 578T breast 95.2% | NCI/ADR-RES ovarian 102%

CN1CCN(c2ccc(NC(=O)Nc3ccc4c(ccn4-c4cccc(C(N)=O)n4)c3)cc2C(F)(F)F)CC1
inactive: SR leukemia 14.6% | OVCAR-8 ovarian 77.6% | OVCAR-5 ovarian 85.3% | OVCAR-4 ovarian 84.9% | IGROV1 ovarian 80.1% | OVCAR-3 ovarian 102% | HS 578T breast 22.1% | NCI/ADR-RES ovarian 94.5%
active: RPMI-8226 leukemia -17.5%

C/C(=C(/C)C1CC1CCN(C(=O)c1ccc([N+](=O)[O-])cc1)S(=O)(=O)c1ccc(C)cc1)C1CCCCC1 (centres undefined)
inactive: SR leukemia 94.8% | RPMI-8226 leukemia 85.7% | OVCAR-8 ovarian 97.6% | OVCAR-5 ovarian 101% | OVCAR-4 ovarian 90.8% | IGROV1 ovarian 111% | HS 578T breast 102% | NCI/ADR-RES ovarian 94.3%

COc1ccc(C(=O)c2c(N)c(C#N)cn2-c2cccc(OC)c2)cc1
inactive: SR leukemia 27% | RPMI-8226 leukemia 22.1% | OVCAR-8 ovarian 34.2% | OVCAR-5 ovarian 56.9% | OVCAR-4 ovarian 63.1% | IGROV1 ovarian 32% | OVCAR-3 ovarian 30.3% | HS 578T breast 11%

O=C(NNc1nc2cc(F)c(F)cc2n2cccc12)c1ccncn1
active: OVCAR-4 ovarian 3.66% | NCI/ADR-RES ovarian 5.95%
inactive: SR leukemia 14.6% | RPMI-8226 leukemia 16.9% | OVCAR-8 ovarian 17.5% | OVCAR-5 ovarian 39% | IGROV1 ovarian 15.7% | OVCAR-3 ovarian 12.7% | HS 578T breast 48.2%

CCN(CC)CCN1C(=O)c2c(c3c4cc(Br)ccc4[nH]c3c3ccc4ccccc4c23)C1=O
inactive: OVCAR-4 ovarian 36.6% | SK-OV-3 ovarian 61.9%
active: SR leukemia -24.6% | RPMI-8226 leukemia -42.4% | OVCAR-8 ovarian -58.2% | OVCAR-5 ovarian -95.2% | IGROV1 ovarian -83.7% | HS 578T breast -4.17% | NCI/ADR-RES ovarian -76.3%

COc1ccc(-c2nc3cc(Cl)c(Cl)cc3n2CC(=O)N=Nc2c(O)[nH]c3ccc(Cl)cc23)cc1
active: OVCAR-4 ovarian 5.4% | IGROV1 ovarian 5.72% | HS 578T breast 2.89%
inactive: SR leukemia 51.6% | RPMI-8226 leukemia 40.2% | OVCAR-8 ovarian 45.3% | OVCAR-5 ovarian 35.4% | SK-OV-3 ovarian 52.5% | NCI/ADR-RES ovarian 17.8%

Cn1c(SC(C(=O)Nc2ccc(F)cc2)c2ccccc2)nc2ccccc2c1=O (centres undefined)
inactive: SR leukemia 96.9% | RPMI-8226 leukemia 98.4% | OVCAR-8 ovarian 99.7% | OVCAR-5 ovarian 111% | OVCAR-4 ovarian 102% | SK-OV-3 ovarian 109% | IGROV1 ovarian 102% | HS 578T breast 98.8% | NCI/ADR-RES ovarian 109%

C(=C(\C1=NCCN1)n1cnc2ccccc21)/c1ccc2ccccc2c1
inactive: SR leukemia 42.5% | RPMI-8226 leukemia 67.1% | OVCAR-8 ovarian 88.5% | OVCAR-5 ovarian 79.4% | OVCAR-4 ovarian 72.6% | SK-OV-3 ovarian 66% | IGROV1 ovarian 81.2% | HS 578T breast 57.6% | NCI/ADR-RES ovarian 76.6%

O=C1Nc2cc(OC(F)(F)F)ccc2Oc2ccc(-c3ccnc(N4CCNCC4)c3)cc21
inactive: OVCAR-8 ovarian 20.9% | OVCAR-5 ovarian 14.7% | OVCAR-4 ovarian 48% | SK-OV-3 ovarian 20.5%
active: SR leukemia -44% | RPMI-8226 leukemia -50.9% | IGROV1 ovarian -1.58% | HS 578T breast 2.5% | NCI/ADR-RES ovarian 5.35%

O=C(NNc1nc2cc(F)cc(F)c2n2cccc12)c1ncccn1
active: NCI/ADR-RES ovarian -1.21%
inactive: SR leukemia 13.2% | RPMI-8226 leukemia 12.7% | OVCAR-8 ovarian 16.7% | OVCAR-5 ovarian 40.5% | OVCAR-4 ovarian 20.9% | IGROV1 ovarian 14% | OVCAR-3 ovarian 16.3% | HS 578T breast 42.8%

COc1ccc(NC2=C(Cl)C(=O)C(C)=C(C)C2=O)cc1
inactive: SR leukemia 20.6% | RPMI-8226 leukemia 68.8% | OVCAR-8 ovarian 51.8% | OVCAR-5 ovarian 103% | OVCAR-3 ovarian 101% | HS 578T breast 95.1% | NCI/ADR-RES ovarian 93.9%
active: OVCAR-4 ovarian -98.7% | IGROV1 ovarian -49.1%

O=C(NNc1nc2cc(F)c(F)cc2n2cccc12)c1cccnn1
active: RPMI-8226 leukemia 9.62% | OVCAR-4 ovarian 4.78% | OVCAR-3 ovarian 7.39% | NCI/ADR-RES ovarian -0.232%
inactive: SR leukemia 11.8% | OVCAR-8 ovarian 19.8% | OVCAR-5 ovarian 42.5% | IGROV1 ovarian 14.4% | HS 578T breast 29.3%

Cc1cn(-c2cc(NC(=O)c3cncc(C#Cc4cnc5ccc(OCCCS(C)(=O)=O)nn45)c3)cc(C(F)(F)F)c2)cn1
inactive: RPMI-8226 leukemia 39.5% | OVCAR-8 ovarian 15.4% | OVCAR-5 ovarian 22.6% | OVCAR-4 ovarian 58.4% | SK-OV-3 ovarian 104% | IGROV1 ovarian 14.4% | NCI/ADR-RES ovarian 89.6%
active: SR leukemia 2.78% | HS 578T breast -3.18%

C#C[C@]1(O)CC[C@H]2[C@@H]3CC=C4c5sc(Nc6cccc(C)n6)nc5CC[C@]4(C)[C@H]3CC[C@@]21C
inactive: OVCAR-8 ovarian 39% | OVCAR-5 ovarian 56.4% | OVCAR-4 ovarian 56.6% | IGROV1 ovarian 45.5% | NCI/ADR-RES ovarian 38.5%
active: SR leukemia -25% | RPMI-8226 leukemia -33.2% | SK-OV-3 ovarian -7.51% | HS 578T breast -15.8%

O=C(NNc1nc2cc(F)cc(F)c2n2cccc12)c1ccncn1
inactive: OVCAR-8 ovarian 12.5% | OVCAR-5 ovarian 40.9% | IGROV1 ovarian 15.1% | HS 578T breast 34%
active: SR leukemia 4.42% | RPMI-8226 leukemia 9.13% | OVCAR-4 ovarian 4.29% | OVCAR-3 ovarian 8.94% | NCI/ADR-RES ovarian 1.44%

CCOC(=O)c1nn(-c2ccc(C)cc2)c(=O)c2c(N)c(C#N)c(-c3ccc(OC)cc3)cc12
inactive: SR leukemia 127% | RPMI-8226 leukemia 98.6% | OVCAR-8 ovarian 101% | OVCAR-5 ovarian 94.3% | OVCAR-4 ovarian 101% | IGROV1 ovarian 80.2% | OVCAR-3 ovarian 108% | HS 578T breast 90.1% | NCI/ADR-RES ovarian 106%

CCn1c2ccc(/C=N/NS(=O)(=O)CCN(C)C)cc2c2cc(/C=N/NS(=O)(=O)CCN(C)C)ccc21
inactive: SR leukemia 83.8% | RPMI-8226 leukemia 99.8% | OVCAR-8 ovarian 104% | OVCAR-5 ovarian 100% | OVCAR-4 ovarian 99.8% | SK-OV-3 ovarian 104% | IGROV1 ovarian 77.7% | HS 578T breast 91.1% | NCI/ADR-RES ovarian 98.1%

COc1cc(/C=C/C(=O)c2ccc(NC(=O)CSc3nnc(-c4ccc5nc(-c6ccccc6)[nH]c5c4)o3)cc2)cc(OC)c1OC
inactive: SR leukemia 36.8% | RPMI-8226 leukemia 30.7% | OVCAR-8 ovarian 97.1% | OVCAR-5 ovarian 102% | OVCAR-4 ovarian 99.5% | SK-OV-3 ovarian 116% | IGROV1 ovarian 97.2% | HS 578T breast 85.5% | NCI/ADR-RES ovarian 100%

O=C(NNc1nc2cc(F)c(F)cc2n2cccc12)c1ncccn1
inactive: SR leukemia 18.7% | RPMI-8226 leukemia 20.8% | OVCAR-8 ovarian 21.9% | OVCAR-5 ovarian 49.6% | OVCAR-4 ovarian 13.4% | IGROV1 ovarian 20.5% | OVCAR-3 ovarian 20.8% | HS 578T breast 49.1% | NCI/ADR-RES ovarian 10.1%

C(=C(\C1=NCCN1)n1cnc2ccccc21)/c1cccc2ccccc12
inactive: SR leukemia 84.7% | RPMI-8226 leukemia 87.2% | OVCAR-8 ovarian 95.8% | OVCAR-5 ovarian 81.4% | OVCAR-4 ovarian 93.3% | SK-OV-3 ovarian 89% | IGROV1 ovarian 89.7% | HS 578T breast 92.9% | NCI/ADR-RES ovarian 96.8%

C=CCn1c(SCC(=O)Nc2cccc(C(=O)/C=C/c3ccccc3Cl)c2)nc2ccccc2c1=O
active: RPMI-8226 leukemia 1.65%
inactive: SR leukemia 14% | OVCAR-8 ovarian 92% | OVCAR-5 ovarian 95.1% | OVCAR-4 ovarian 87.7% | SK-OV-3 ovarian 119% | IGROV1 ovarian 92% | HS 578T breast 89.6% | NCI/ADR-RES ovarian 90.4%

CNC(=O)c1cc(Oc2ccc3nc(NC(=O)c4cccc(C(F)(F)F)c4)sc3c2)ccn1
inactive: SR leukemia 111% | RPMI-8226 leukemia 112% | OVCAR-8 ovarian 106% | OVCAR-5 ovarian 97.7% | OVCAR-4 ovarian 101% | SK-OV-3 ovarian 111% | IGROV1 ovarian 107% | HS 578T breast 102% | NCI/ADR-RES ovarian 101%

Cc1csc(Nc2cccc(Nc3nc(C)cs3)c2)n1
inactive: SR leukemia 63.9% | RPMI-8226 leukemia 62.3% | OVCAR-8 ovarian 82.7% | OVCAR-5 ovarian 92% | OVCAR-4 ovarian 66.8% | SK-OV-3 ovarian 98.7% | IGROV1 ovarian 76.6% | HS 578T breast 85.3% | NCI/ADR-RES ovarian 66.9%

O=c1c2ccccc2nc(COc2ccccc2)n1/N=C/C=C/c1ccccc1
inactive: SR leukemia 85.7% | RPMI-8226 leukemia 87.5% | OVCAR-8 ovarian 100% | OVCAR-5 ovarian 98.8% | OVCAR-4 ovarian 90% | IGROV1 ovarian 90.2% | OVCAR-3 ovarian 103% | HS 578T breast 94.4% | NCI/ADR-RES ovarian 91.8%

COc1ccc(C(=O)n2cc(C=O)c3ccccc32)cc1
inactive: SR leukemia 65.5% | RPMI-8226 leukemia 98.2% | OVCAR-8 ovarian 96.4% | OVCAR-5 ovarian 102% | OVCAR-4 ovarian 111% | SK-OV-3 ovarian 133% | IGROV1 ovarian 93.4% | HS 578T breast 101% | NCI/ADR-RES ovarian 94.7%

COc1ccc(CCN2C(=O)CSC2=S)cc1OC
inactive: SR leukemia 64.6% | RPMI-8226 leukemia 32.8% | OVCAR-8 ovarian 98.6% | OVCAR-5 ovarian 104% | OVCAR-4 ovarian 100% | SK-OV-3 ovarian 99.1% | IGROV1 ovarian 102% | HS 578T breast 104% | NCI/ADR-RES ovarian 101%

Cc1cc(=O)n2nc(-c3cn(C)c4ccc(Cl)cc34)sc2n1
inactive: SR leukemia 93% | RPMI-8226 leukemia 94.5% | OVCAR-8 ovarian 96.8% | OVCAR-5 ovarian 93.8% | OVCAR-4 ovarian 93.7% | SK-OV-3 ovarian 84.3% | IGROV1 ovarian 83.7% | HS 578T breast 83.9% | NCI/ADR-RES ovarian 93.2%
